Test results from PubChem BioAssay.
Unmarked numbers belong to inactive results. For some of these results: Measured potencies and affinities stand elsewhere. Calls of active or inactive are those of the source. Unless noted, how the calls were made is not given here.

Legend:
[1] = antimalarial activity against Dd2 strain (AID 2302;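 active means growth inhibition above 50% at the single 2 µM test dose, taken to imply half-maximal potency below 2 µM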;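 further: 0% = DMSO untreated growth and 100% = chloroquine plus artemisinin killed control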); conditions: P. falciparum Dd2 in RBCs, LDH growth readout, 72 h; at 2 µM; active compounds read high
[2] = HepG2 cytotoxicity, primary screen, cytotoxicity control for P. falciparum antimalarial project, cell-based, ATP luminescence (AID 2303;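 active means inhibition above 50%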;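 further: 0% = DMSO wells and 100% = digitonin-killed cells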); conditions: HepG2 viability, 24-48 h, at 10 µM, active compounds read high
[3] = target: L-lactate dehydrogenase (Plasmodium falciparum (isolate CDC / Honduras)) (UniProt Q27743); assay: PfLDH activity inhibition – cell lysate, 3D7 strain, counter-screen for P. falciparum growth inhibition project (AID 2304);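 further: 0% = vehicle and 100% = reference inhibitor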; conditions: P. falciparum 3D7 crude extract, LDH APAD/NBT absorbance; at 2 µM; active compounds read high
Chain of L-lactate dehydrogenase (Plasmodium falciparum (isolate CDC / Honduras)) (Q27743 whole entry, looked up): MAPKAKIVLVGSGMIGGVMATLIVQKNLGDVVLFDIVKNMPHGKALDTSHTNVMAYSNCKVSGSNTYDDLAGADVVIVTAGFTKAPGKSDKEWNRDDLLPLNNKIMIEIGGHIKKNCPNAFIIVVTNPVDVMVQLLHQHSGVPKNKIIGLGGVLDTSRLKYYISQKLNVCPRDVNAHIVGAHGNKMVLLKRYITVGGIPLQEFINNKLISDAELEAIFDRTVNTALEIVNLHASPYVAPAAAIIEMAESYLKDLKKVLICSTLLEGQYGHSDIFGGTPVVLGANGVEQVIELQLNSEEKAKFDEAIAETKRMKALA

[4] = inhibition of 3D7 malaria parasite growth – strain 3D7 (AID 2306);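 further: 0% = DMSO wells and 100% = chloroquine plus artemisinin control wells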; conditions: P. falciparum 3D7 erythrocytic growth, LDH absorbance, 72 h; at 2 µM; active compounds read high
[5] = target: Calcium-dependent protein kinase 1 (Plasmodium falciparum (isolate 3D7)) (UniProt P62344); assay: PfCDPK1 kinase inhibitors, biochemical, TCAMS library (AID 1159585; cut-off not given, nearly all actives have IC50 up to about 0.98 µM;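 further: inhibitors leave more ATP so luminescence rises with inhibition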); conditions: recombinant PfCDPK1, Kinase-Glo ATP depletion luminescence
Chain of Calcium-dependent protein kinase 1 (Plasmodium falciparum (isolate 3D7)) (P62344 whole entry, looked up): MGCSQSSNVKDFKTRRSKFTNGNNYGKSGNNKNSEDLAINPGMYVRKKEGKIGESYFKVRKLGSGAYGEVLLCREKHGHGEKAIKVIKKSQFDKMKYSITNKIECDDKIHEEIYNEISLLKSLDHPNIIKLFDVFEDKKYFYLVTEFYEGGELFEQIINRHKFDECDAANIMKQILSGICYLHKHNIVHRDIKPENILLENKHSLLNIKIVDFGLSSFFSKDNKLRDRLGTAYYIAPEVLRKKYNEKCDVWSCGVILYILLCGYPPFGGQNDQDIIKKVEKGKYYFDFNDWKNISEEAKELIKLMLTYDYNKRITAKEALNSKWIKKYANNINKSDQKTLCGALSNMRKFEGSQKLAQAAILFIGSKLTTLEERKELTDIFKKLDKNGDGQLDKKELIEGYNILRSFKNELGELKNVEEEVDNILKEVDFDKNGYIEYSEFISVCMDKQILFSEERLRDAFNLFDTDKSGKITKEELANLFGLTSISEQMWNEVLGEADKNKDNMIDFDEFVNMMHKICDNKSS

[6] = target: Plasmodium falciparum protein kinase 6 (PK6, PF3D7_1337100) (UniProt Q8IDW1); assay: PfPK6 kinase inhibitors, biochemical, TCAMS library (AID 1159586); conditions: recombinant PfPK6, Kinase-Glo ATP depletion luminescence
Chain of Plasmodium falciparum protein kinase 6 (PK6, PF3D7_1337100) (Q8IDW1 1-305): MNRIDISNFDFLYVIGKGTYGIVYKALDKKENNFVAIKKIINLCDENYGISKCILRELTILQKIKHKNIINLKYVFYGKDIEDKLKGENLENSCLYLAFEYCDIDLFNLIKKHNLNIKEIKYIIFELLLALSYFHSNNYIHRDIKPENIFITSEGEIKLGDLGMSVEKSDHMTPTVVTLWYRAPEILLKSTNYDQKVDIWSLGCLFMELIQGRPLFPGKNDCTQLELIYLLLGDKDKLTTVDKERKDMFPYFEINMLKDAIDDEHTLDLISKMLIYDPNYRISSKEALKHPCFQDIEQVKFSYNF

[7] = target: Protein kinase 7 (PK7), Plasmodium falciparum 3D7 (PF3D7_0213400) (UniProt Q7YTF7); assay: inhibition of Plasmodium PK7 catalytic activity – biochemical, TCAMS antimalarial set, Kinase-Glo luminescence (AID 1159587); conditions: recombinant PfPK7, Kinase-Glo ATP depletion luminescence
Chain of Protein kinase 7 (PK7), Plasmodium falciparum 3D7 (PF3D7_0213400) (Q7YTF7 1-343): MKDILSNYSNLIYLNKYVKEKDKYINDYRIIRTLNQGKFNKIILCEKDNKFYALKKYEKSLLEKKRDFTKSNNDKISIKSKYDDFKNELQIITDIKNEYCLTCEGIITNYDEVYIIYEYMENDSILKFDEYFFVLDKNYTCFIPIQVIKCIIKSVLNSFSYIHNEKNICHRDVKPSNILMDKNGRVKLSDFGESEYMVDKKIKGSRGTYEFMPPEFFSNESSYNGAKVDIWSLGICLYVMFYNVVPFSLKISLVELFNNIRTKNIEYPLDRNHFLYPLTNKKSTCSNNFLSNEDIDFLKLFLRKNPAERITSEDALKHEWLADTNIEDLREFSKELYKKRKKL

[8] = target: Calcium-dependent protein kinase 4 (Plasmodium falciparum (isolate 3D7)) (UniProt Q8IBS5); assay: PfCDPK4 kinase inhibitors, biochemical, TCAMS library (AID 1159588; cut-off not given, nearly all actives have IC50 up to about 0.91 µM); conditions: recombinant PfCDPK4, Kinase-Glo ATP depletion luminescence
Chain of Calcium-dependent protein kinase 4 (Plasmodium falciparum (isolate 3D7)) (Q8IBS5 whole entry, looked up): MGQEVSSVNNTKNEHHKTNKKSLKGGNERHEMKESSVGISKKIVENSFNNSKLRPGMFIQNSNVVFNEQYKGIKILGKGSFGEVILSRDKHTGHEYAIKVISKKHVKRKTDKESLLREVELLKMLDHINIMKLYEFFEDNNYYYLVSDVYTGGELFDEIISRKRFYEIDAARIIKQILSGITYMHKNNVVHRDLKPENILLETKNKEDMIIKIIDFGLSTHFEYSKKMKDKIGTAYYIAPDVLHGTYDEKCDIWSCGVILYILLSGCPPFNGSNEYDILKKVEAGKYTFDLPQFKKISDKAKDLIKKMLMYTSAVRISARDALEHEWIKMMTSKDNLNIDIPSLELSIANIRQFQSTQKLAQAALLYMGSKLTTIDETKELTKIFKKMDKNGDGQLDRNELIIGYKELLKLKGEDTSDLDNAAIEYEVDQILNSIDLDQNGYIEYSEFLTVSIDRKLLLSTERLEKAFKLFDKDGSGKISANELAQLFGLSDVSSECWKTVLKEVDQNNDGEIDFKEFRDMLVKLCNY

Compound | growth inhibition [1] | inhibition [2] | inhibition [3] [%] | growth inhibition [4] | outcome [5] | outcome [6] | outcome [7] | outcome [8]
Cc1ccc2cc(NCCCCCCCCON3C(N)=NC(N)=NC34CCCCC4)ccc2n1 | 80% (active) | 15% | 3 | 92% (active) | inactive | inactive | inactive | inactive
CN(C)c1ccc(-c2csc(C(=O)NC3CCCCN(CCC(C)(C)C)C3)c2)cc1 (stereo not given) | 68% (active) | 10% | 4 | 91% (active) | inactive | inactive | inactive | inactive
COc1ccccc1CCNc1nc(C)cc(N[C@@H](CC(C)C)C(=O)NCc2cccc(F)c2)n1 | 79% (active) | 20% | -3 | 94% (active) | inactive | inactive | inactive | inactive
CC(C)CNCc1cccc(-c2ccc(CNc3ccc(C(=O)c4ccccc4)cc3)cc2)c1 | 0% | 10% | 0 | 97% (active) | inactive | inactive | inactive | inactive
Cc1cc2c(NC(=O)NC3CCN(Cc4ccc(Cl)c(Cl)c4)CC3)cccc2cn1 | 41% | 11% | -2 | 100% (active) | inactive | inactive | inactive | inactive
O=C(Nc1ccccc1Cl)c1cc2ccccc2cc1O | 72% (active) | 2% | -4 | 94% (active) | inactive | inactive | inactive | inactive
CCCCCCN1CCC(NCc2cccc(C#N)c2)CC1 | 9% | 5% | -1 | 97% (active) | inactive | inactive | inactive | inactive
OC(CNCc1ccccc1OCc1ccccc1)c1cccc(Cl)c1 (stereo not given) | 100% (active) | -6% | 7 | 100% (active) | inactive | inactive | inactive | inactive
CC(C)c1ccc(S(=O)(=O)Nc2cccc(CCN3CCC(N4CCCCC4)CC3)c2)cc1 | 35% | 37% | 6 | 101% (active) | inactive | inactive | inactive | inactive
CC(C)(C)OC(=O)NCc1ccc(Nc2nnc(-c3cccc(C(=O)NCCC(c4ccccc4)c4ccccc4)c3)o2)cc1 | 89% (active) | -4% | -2 | 100% (active) | inactive | inactive | inactive | inactive
CCc1ccc(NC(=O)c2cccc(CN3CCCN(Cc4ccc(OC)cc4)CC3)c2)cc1 | -6% | 35% | 5 | 97% (active) | inactive | inactive | inactive | inactive
O=C1C(c2ccccc2)=C(Nc2cccc(OC(F)(F)C(F)F)c2)c2ccccc21 | 96% (active) | -5% | 0 | 96% (active) | inactive | inactive | inactive | inactive
Cn1nc(-c2ccc(Cl)cc2)c2cc(C(=O)NCCN3CCOCC3)sc21 | 29% | 21% | -8 | 97% (active) | inactive | inactive | inactive | inactive
O=C(Cc1cnc[nH]1)Nc1ccc(-c2ccc(-c3nc4ccc(F)cc4[nH]3)cc2)cc1 | 91% (active) | 39% | 0 | 100% (active) | inactive | inactive | inactive | inactive
Cc1cc(C(=O)CN2C(=O)NC3(CCCc4ccccc43)C2=O)c(C)n1Cc1ccco1 (stereo not given) | -5% | 11% | 4 | 90% (active) | inactive | inactive | inactive | inactive
Cc1cc(C)c(CON2C(N)=NC(N)=NC2(C)C)cc1C | 93% (active) | 65% (active) | 2 | 92% (active) | inactive | inactive | inactive | inactive
CS(=O)(=O)c1ccc2nc(-c3cc(-c4ccc(OCCN5CCOCC5)cc4)cnc3N)[nH]c2c1 | 99% (active) | 43% | -4 | 100% (active) | inactive | inactive | inactive | inactive
NC1CCN(Cc2cccc(-c3ccc(-c4nc5ccc(F)cc5[nH]4)cc3)c2)C1 (stereo not given) | 99% (active) | 24% | -1 | 99% (active) | inactive | inactive | inactive | inactive
COCCNCc1cccc(-c2ccccc2CN(C(=O)c2ccc3c(c2)OCO3)c2ccc(OC)cc2)c1 | 46% | 6% | 2 | 90% (active) | inactive | inactive | inactive | inactive
O=C(/C=C/c1cccc(Cl)c1)N1CCC(C(O)CN2CCC3(CC2)CN(C(=O)/C=C/c2cccc(Cl)c2)c2ccccc23)CC1 (stereo not given) | 38% | 34% | 0 | 91% (active) | inactive | inactive | inactive | inactive
